Assay results as given in PubChem BioAssay AID2283197 (EPA ToxCast).
The source made the active and inactive calls. The calls were made as follows: active = hit-call score of the fitted dose curve at least 0.9, where 1 is the maximum; inactive = score below 0.9.

biological target: human Protein Kinase D2 (PKD2), PRKD2 (gene 25865) (UniProt Q9BZL6); assay: NVS_ENZ_hPKD2: NovaScreen (NVS) Enzymatic Assay for human Protein Kinase D2 (PKD2)
Description: NVS_ENZ_hPKD2 is a biochemical, single-readout assay that uses extracted gene-proteins in a cell-free assay. Measurements were taken 1 hour after chemical dosing in a 384-well plate.NVS_ENZ_hPKD2 is one of one assay component(s) measured or calculated from the NVS_ENZ_hPKD2 assay. It is designed to make measurements of enzyme activity, a form of enzyme reporter, as detected with fluorescence intensity signals by Fluorescence and electrophoretic mobility shift technology.Data from the assay component NVS_ENZ_hPKD2 was analyzed into 1 assay endpoint. This assay endpoint, NVS_ENZ_hPKD2, was analyzed in the positive analysis fitting direction relative to DMSO as the negative control and baseline of activity. Using a type of enzyme reporter, loss-of-signal activity can be used to understand changes in the enzymatic activity as they relate to the gene PRKD2. Furthermore, this assay endpoint can be referred to as a primary readout, because this assay has produced multiple assay endpoints where this one serves a enzymatic activity function. To generalize the intended target to other relatable targets, this assay endpoint is annotated to the kinase intended target family, where the subfamily is serine/threonine kinase.
Binding assays used specific radioligands (tritiated, iodinated) with non-radioactive competitive displacement ligands in agonist or antagonist protocols (as indicated) and various reference compounds and inhibitors to titrate specific binding to receptors and transporters. Most enzyme assays (CYPs, kinases, phosphatases, proteases, HDACs) used recombinant protein and specific substrates (fluorescence mostly, some colorimetric and radioactive) and inhibitors, followed by a biochemical separation of substrate and product. All assays for the biochemical HTS were initially run in duplicate at a single concentration (10 uM for CYP450 assays and 25 uM for all others). Assay-chemical combinations meeting a pre-defined threshold (e.g., 30% inhibition and other criteria defined below) were then run in singleton concentration-response format with maximum concentration of 20 uM for CYPs and 50 uM for all others. Each assay was run with positive and negative controls, and concurrent controls on every plate. The follow-up (secondary) screen tested active chemical-pairs in concentration series, as well as a few additional assays not tested in the primary screen, some selected negative inactives, and several cases re-run in the concentration series for confirmatory purposes.

Sequence of human Protein Kinase D2 (PKD2), PRKD2 (gene 25865) (Q9BZL6 whole entry, looked up): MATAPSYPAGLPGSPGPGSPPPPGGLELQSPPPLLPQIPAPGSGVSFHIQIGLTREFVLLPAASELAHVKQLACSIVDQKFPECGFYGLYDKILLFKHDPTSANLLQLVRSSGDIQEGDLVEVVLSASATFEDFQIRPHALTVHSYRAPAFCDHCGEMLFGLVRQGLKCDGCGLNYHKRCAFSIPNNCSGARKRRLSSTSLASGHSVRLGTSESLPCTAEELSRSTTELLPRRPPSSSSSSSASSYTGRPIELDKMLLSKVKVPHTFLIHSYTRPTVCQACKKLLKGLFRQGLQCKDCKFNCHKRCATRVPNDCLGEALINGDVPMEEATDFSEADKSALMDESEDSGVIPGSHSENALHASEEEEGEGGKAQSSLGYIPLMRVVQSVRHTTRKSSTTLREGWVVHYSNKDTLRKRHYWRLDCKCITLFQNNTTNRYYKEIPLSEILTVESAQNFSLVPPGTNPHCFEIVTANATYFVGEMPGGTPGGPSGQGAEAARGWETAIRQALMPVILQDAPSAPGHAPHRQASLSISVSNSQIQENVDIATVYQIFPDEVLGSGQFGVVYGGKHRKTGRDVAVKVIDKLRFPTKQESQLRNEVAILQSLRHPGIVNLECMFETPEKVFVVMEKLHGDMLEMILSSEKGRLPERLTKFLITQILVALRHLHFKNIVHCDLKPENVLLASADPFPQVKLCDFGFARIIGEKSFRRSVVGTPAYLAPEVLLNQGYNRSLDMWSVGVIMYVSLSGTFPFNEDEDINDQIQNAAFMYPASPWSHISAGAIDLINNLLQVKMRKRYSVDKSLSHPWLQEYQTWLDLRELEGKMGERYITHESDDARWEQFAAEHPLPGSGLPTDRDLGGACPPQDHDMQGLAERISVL

| Structure (SMILES) | outcome | AC50 |
| --- | --- | --- |
| COc1ccc(C(c2ccc(OC)cc2)C(Cl)(Cl)Cl)cc1 | inactive |  |
| O=C(Nc1ccccc1)Nc1cnns1 | inactive |  |
| O=C(Nc1ccccc1)Nc1ccnc(Cl)c1 | inactive |  |
| Oc1ccc(Cl)cc1Cc1ccccc1 |  | 25 µM (active) |
